Measurements: PubChem BioAssay AID504444 (National Center for Advancing Translational Sciences (NCATS), 2011)
Among all 360,000 compounds or so, about 7,500 (2.1%) were called active. Another 20% or so got no clear call; they are omitted. The full list was thinned out, with actives kept by preference. Values without a mark were called inactive. Calls come from the whole dose curve; as a rule, active = well fitted inhibition curve with a large enough effect; inconclusive = small, poorly fitted or top-dose-only effect, or effect the other way; inactive = flat fitted curve, though single readings scatter.

Assay: Nrf2 qHTS screen for inhibitors; note: nearly all actives have a fitted effect of over 60% in size
Conditions: A549 ARE-Fluc reporter, luciferase luminescence, 18-24 h; series mostly up to 46 µM; activity change, negative = inhibition: at the top concentration
Excerpt: NIH Molecular Libraries Probe Production Network [MLPCN]
NIH Chemical Genomics Center [NCGC]
Assay Provider: Shyam Biswal, Johns Hopkins University
Nrf2 is a transcription factor that maintains cellular redox homoestasis and protects cells from xenobiotics. Nrf2 binds to the antioxidant response element (ARE) to induce gene expression of a broad spectrum of genes that encode for antioxidants. […] Finding a small molecule that act as an inhibitor of Nrf2 function would represent a novel therapeutic target that could lead to improvement in survival of patients undergoing chemo- and/or radio- therapy.
This is the Nrf2 activity measured in the luminescent read.
1. Shibata, T., et al., Genetic Alteration of Keap1 Confers Constitutive Nrf2 Activation and Resistance to Chemotherapy in Gallbladder Cancer. Gastroenterology, 2008.
2. Sjoblom, T., et al., The consensus coding sequences of human breast and colorectal cancers. Science, 2006. 314(5797): p. 268-74.
NCGC Assay Protocol Summary:
A concentration-response assay was performed with A549 ARE_Fluc cells which are suspended in 5% FBS OPTI-MEM. Five uL were dispensed into 1536-well white TC-treated plate using the Kalypsys dispenser to achieve a density of 5000 cells/well in all columns except column 1. The plate is incubated at 37deg C at 5% CO2 for 2 hours before 23 nL of compounds are added with the Kalypsys pin tool equipped with a 1,536-pin array containing 10-nL slotted pins (FP1S10, 0.457-mm diameter, 50.8 mm long; V&P Scientific). The control compounds Budesonide and Staurosporine are both added at a concentration of 2mM and Budesonide is also added as a 1:10 titration, starting at 200uM, to achieve dose-response. After an 18-24 hour incubation at 37deg C at 5% CO2, 5ul of medium is added to column 1. Afterwards 1ul of 5x of CellTiter-Fluor (Promega) is added to every well. The plate is then incubated at 37deg C at 5% CO2 for 30 minutes before they are read on the ViewLux (Perkin Elmer) for a fluorescent read Ex=405(10)/Em=525(10) for a 3 second exposure, 2x binning, and high gain. Then 3 uL of 3x BugLite is dispensed into all wells and the plate is incubated at ambient room temperature for 15 minutes. Afterwards another ViewLux read is performed using the clear filter to get a luminescent read with the settings of 40 second exposure, 2x binning, and high gain. Cytotoxicity is assessed through the first fluorescent read and then biochemical activity against Nrf2 is measured in the luminescent read.
% is set by controls: 0 for no effect and ±100 for the full control effect; potency is the fitted concentration of half-maximal effect.

Row | SMILES | Potency | activity change, negative = inhibition
1 | COP(=O)(NS(=O)(=O)c1ccccc1)OC |  | 0.416%
2 | C=C(C)C1(CCCC)C(=O)NC(=S)NC1=O |  | -1.08%
3 | Cc1cc(C(=O)OCC(=O)Nc2c(F)cccc2F)c(C)n1C1CC1 |  | -16.9%
4 | O=C1C=C(NS(=O)(=O)c2ccccc2)C(=O)c2ccccc21 | 23.1 µM (active) | 
5 | O=C1NC(=O)C(CCOc2ccccc2)(CCc2ccccc2)C(=O)N1 |  | -22.3%
6 | CC(C)Oc1cccc(C(=O)C2CCCN(C3CCOCC3)C2)c1 (stereo not given) |  | -9.14%
7 | CCN(CC)C(=O)Oc1ccc(NC(=O)N2CCOCC2)cc1 |  | -7.97%
8 | CCCCCCCCCCCCn1ccc(=N)cc1 | 20.6 µM (active) | 
9 | CC[C@H]1CC2CN3CCc4c([nH]c5ccccc45)C(C(=O)OC)(C2)C13 (stereo not given in full) |  | -5.41%
10 | c1cc2c(cc1C1OCC3C(c4ccc5c(c4)OCO5)OCC13)OCO2 (stereo not given) |  | -12.8%
11 | COC1=C[C@@H]2[C@@H]3Cc4ccc(OC)c(O)c4[C@]2(CCN3C)CC1=O |  | 3.67%
12 | O=C1NC(=O)C(Cc2ccccc2)C(=O)N1 |  | 2.99%
13 | Cc1ccccc1NC(=O)COC(=O)c1cc(C)n(C2CC2)c1C |  | 3.85%
14 | Oc1ccc2c3c1OC1[C@H](O)CC[C@@]4(O)[C@@H](C2)N(CC2CC2)CC[C@]314 (stereo not given in full) | inactive | 
15 | COc1ccc(C2NCc3ccc4c(c3-n3cccc32)OCO4)cc1OC (stereo not given) |  | -14.8%
16 | COc1ccc(NC(=O)c2cn(CCC#N)nc2-c2ccc([N+](=O)[O-])cc2)cc1 |  | 2.75%
17 | CC12CCC(O)CC1CCC1C2CCC2(C)C(C(=O)CC(O)C(F)(F)F)CCC12 (stereo not given) |  | -6.35%
18 | c1ccc(Cc2nn3c(Cn4cnc5ccccc54)nnc3s2)cc1 | 23.1 µM (active) | 
19 | Cn1cc(C(=O)OCC(=O)N2CCCC2)c2ccccc21 |  | 5.8%
20 | CC[C@H]1CN2CCc3cc(OC)c(OC)cc3[C@@H]2C[C@@H]1C[C@H]1NCCc2cc(OC)c(OC)cc21 | 0.411 µM (active) | 
21 | COCc1cc(OC(=O)N(C)C)nc(-c2ccc(C)c(Cl)c2)n1 |  | -1.28%
22 | Cc1ccc(Cl)cc1N1CCN(C(=O)C2CCC(CNS(=O)(=O)c3cccs3)CC2)CC1 (stereo not given) | 10.3 µM (active) | 
23 | CCC(=NCCc1ccccc1)c1c(O)n(C2CCCCC2)c(=O)[nH]c1=O | 20.6 µM (active) | 

Row | SMILES | Potency | activity change, negative = inhibition
24 | COc1ccc2c(c1)[C@]13CCCCC1C(C2)N(C)CC3 (stereo not given in full) |  | -3.89%
25 | C[C@]12CCCCC1=CC(=O)C1C2CC[C@@]2(C)C1C[C@@H](F)[C@@H]2O (stereo not given in full) |  | -20%
26 | CC=C(C)C(=O)OC1CCN2CC=C(COC(=O)C(O)(C(C)OC)C(C)(C)O)C12 (stereo not given) |  | -9.73%
27 | O=C1N=c2ccccc2=C/C1=C\c1c(O)[nH]c(=S)[nH]c1=O |  | -14.9%
28 | COC1C(O)C(C)OC(OC2CCC3(C=O)C(CCC4C3CCC3(C)C(C5=CC(=O)OC5)CCC43O)C2)C1O (stereo not given) | 0.0231 µM (active) | 
29 | CC1C(=O)OC2CCN3CC=C(COC(=O)C(C)(O)C1(C)O)C23 (stereo not given) |  | 4.37%
30 | C[C@]12CC[C@H](O)C[C@H]1CC[C@@H]1C2CC[C@]2(C)[C@@H](C3=CC(=O)OC3)[C@@H](O)C[C@]12O (stereo not given in full) | 1.84 µM (active) | 
31 | O=C(O)c1cc[c]([Sb](=[O])([OH])[OH])cc1[N+](=O)[O-] |  | 13.5%
32 | C[C@]12CC[C@H](O)CC1=C([N+](=O)[O-])CC1C2CC[C@@]2(C)C1CC[C@@H]2O (stereo not given in full) |  | 0.87%
33 | COc1cccc(C(=O)Nc2ccc(-c3cc(C(F)(F)F)nn3-c3ccccc3)cc2)c1 | 14.6 µM (active) | 
34 | O=C(Nc1cccc(OC(=O)N2CCCCC2)c1)N1CCOCC1 | 16.4 µM (active) | 
35 | COC(=O)[C@@H]1C(OC(=O)c2ccccc2)CC2CCC1N2C (stereo not given in full) |  | 0.299%
36 | COC(=O)C1=C(c2ccc(Cl)c(C(F)(F)F)c2)C[C@@H]2CC[C@H]1N2C(=O)NC(C)C |  | -21.4%
37 | CCCn1c(C(=O)c2ccccc2OC)nc2ccccc21 |  | 4.64%
38 | CC/C(=N\NC(=O)c1ccccc1O)c1c(O)n(Cc2ccccc2)c(=O)[nH]c1=O |  | 8.94%
39 | O=C(CCC(=O)N1C[C@H]2C[C@@H](C1)c1cccc(=O)n1C2)NCc1ccccc1C(F)(F)F |  | -12.9%
40 | COC1=CC=C2[C@H]3Cc4ccc(OC)c5c4[C@@]2(CCN3C)C1O5 (stereo not given in full) |  | -4.83%
41 | C[C@]12CCC3C(CC[C@H]4[C@H](O)[C@H](O)CC[C@]34C)C1CC[C@@H]2O (stereo not given in full) |  | 2.28%
42 | CC(CC(C#N)(c1ccccc1)c1ccccc1)N1CCCCC1 (stereo not given) |  | 3.56%
43 | C[C@]12CCC3C(CC[C@H]4[C@H](O)[C@H](O)CC[C@]34C)C1CCC2=O (stereo not given in full) |  | -6.32%
44 | c1ccc(C(CN2CCCCC2)c2ccccc2)cc1 |  | 2.82%
45 | CC1([N+](=O)[O-])COP(=O)(Nc2ccc(F)cc2)OC1 (stereo not given) |  | -6.18%
46 | COc1ccc(-c2nn(CCC#N)cc2C(=O)Nc2ccc(C(C)=O)cc2)cc1 |  | -8.88%

Row | SMILES | Potency | activity change, negative = inhibition
47 | CC1CCCN1CCC(C(N)=O)(c1ccccc1)c1ccccc1 (stereo not given) |  | -3.33%
48 | CC1CC=CCC12C(=O)NC(=S)NC2=O (stereo not given) |  | 13.2%
49 | c1cc2c(cc1CCNC1CCCCCC1)OCO2 |  | 9.17%
50 | CC1CNCCN1c1ccc(Cl)cc1 (stereo not given) |  | 8.73%
51 | CCC1(CC(C)c2ccccc2)C(=O)NC(=O)NC1=O (stereo not given) |  | -20.9%
52 | CCN1C(=O)NC(=O)C2(CCCC2)C1=O |  | -20.2%
53 | CC(=O)c1c(O)n(C2CCCCCC2)c(=O)[nH]c1=O |  | -21.3%
54 | CN(C)C(=O)Oc1ccc(NC(=O)N2CCOCC2)cc1 |  | 3.42%
55 | CN1CCC(N(C)Cc2cccnc2)CC1 |  | -8.41%
56 | CCc1ccc(OCC(=O)N2CCN(CC(=O)Nc3ccccc3Cl)CC2)cc1 |  | 5.6%
57 | COC(=O)C1=C(c2c(C)noc2C)C[C@@H]2CC[C@H]1N2C(=O)NCc1ccc2c(c1)OCO2 |  | -8.27%
58 | O=P1(Oc2ccccc2)CC(O)C(O)C(COCc2ccccc2)O1 (stereo not given) |  | 9.74%
59 | CCCCC(=O)N/N=C/c1c(O)n(CCC2=CCCCC2)c(=O)[nH]c1=O | 18.4 µM (active) | 
60 | CCCCC(=O)N/N=C/c1c(O)n(-c2ccccc2)c(=O)[nH]c1=O |  | 5.34%
61 | CN1CCc2cc3c(cc2[C@H]1[C@@H]1OC(=O)c2c1ccc1c2OCO1)OCO3 |  | 6.77%
62 | CNCC(O)c1cc(F)c(OCc2ccccc2)c(OCc2ccccc2)c1F (stereo not given) |  | 12.1%
63 | COC(=O)C1=C(c2cc3ccccc3s2)C[C@@H]2CC[C@H]1N2C(=O)NC(C)C |  | -24.6%
64 | O=c1[nH]c(CN2CC=C(c3ccccc3)CC2)nc2scc(-c3cccs3)c12 |  | 0.416%
65 | COC(=O)C1=C(c2ccc3ccccc3c2)C[C@@H]2CC[C@H]1N2C(=O)NCCO |  | -2.19%
66 | Cc1ccc(N(C)C(=O)Oc2cccc3ccc(C)nc23)cc1 |  | -14.6%
67 | COc1cccc(CN2CCCC(C(=O)c3ccccc3SC)C2)c1O (stereo not given) |  | -1.57%
68 | CCn1cc2nc(SCc3ccccc3Cl)n(CCc3ccccc3)c(=O)c2n1 | 18.4 µM (active) | 
69 | COc1cc(Cn2c(N)c(C(=O)NCc3ccco3)c3nc4ccccc4nc32)cc(OC)c1OC |  | -29.4%

Row | SMILES | Potency | activity change, negative = inhibition
70 | CCOC(=O)CC(SP1(=S)OCC2(CCCCO2)C(C2CCCCO2)O1)C(=O)OCC (stereo not given) |  | -7.98%
71 | COC(=O)C1=C(c2ccccc2)C[C@@H]2CC[C@H]1N2C(=O)NCc1ccco1 |  | 6.49%
72 | CCC(C)(O)C(=O)OC1C(=O)OC2CC3C(C)=CC(=O)C(O)C3(C)C3C4(O)OCC23C1C(C)C4O (stereo not given) | 0.58 µM (active) | 
73 | Cc1ccc(NC(=O)CN(C)CC(=O)Nc2cccc(F)c2)cc1[N+](=O)[O-] | 11.6 µM (active) | 
74 | CC(=O)C1(O)CCC2C3CCC4=C(Cl)C(=O)CCC4(C)C3CCC21C (stereo not given) |  | -13.3%
75 | COC(=O)C1=C(c2ccc(F)cc2OCc2ccccc2)C[C@@H]2CC[C@H]1N2C(=O)NCc1ccc(Cl)cc1 | 23.1 µM (active) | 
76 | CCC(=O)OC(Cc1ccccc1)(c1ccccc1)C(C)CN(C)C (stereo not given) |  | -0.661%
77 | O=c1[nH]c(=O)n(CCc2ccc(F)cc2)c(O)c1/C=N/N1CCCCC1 |  | -3.29%
78 | Cc1ccc(C(C)C)c(OCC(=O)N2CCN(CC(=O)N3CCOCC3)CC2)c1 |  | 8.39%
79 | CC12CCC3C(CCC4CC(=O)CCC43C)C1CC(=NO)C2=O (stereo not given) |  | -13.9%
80 | Cc1nn(-c2ccccc2)c(C)c1NC(=O)COC(=O)Cc1ccccc1 |  | -2.94%
81 | c1ccc(CCN2CCC3(CC2)OCCO3)cc1 |  | 1.07%
82 | CCC(=O)c1ccc(OCC(=O)N2CCN(CC(=O)Nc3ccc(C)cc3)CC2)cc1 |  | 0.865%
83 | C[C@]12CCC3C(CC[C@H]4C[C@@H](O)CC[C@]34C)C1CC[C@@H]2O (stereo not given in full) |  | -12.6%
84 | NS(=O)(=O)c1ccc(CCNC(=O)c2ccc(Cl)c(S(=O)(=O)N3CCCCCC3)c2)cc1 | 10.3 µM (active) | 
85 | Cn1cc(/C=C/c2nc3ccccc3c(=O)n2-c2ccccc2)c2ccccc21 |  | -22.8%
86 | C[C@]12CCC3C(CC[C@H]4C[C@@H](O)CC[C@]34C)C1C[C@@H](O)[C@H]2O (stereo not given in full) |  | -26.4%
87 | COC(=O)C1=C(c2ccc(F)cc2F)C[C@@H]2CC[C@H]1N2C(=O)NC1CC1 |  | 0.179%
88 | CCOc1ccc(CNC(=O)c2cccc(Nc3nc4ccccc4n4nnnc34)c2)cc1OC | 7.31 µM (active) | 
89 | CN(C)CC1Oc2ccccc2OC1(O)c1ccccc1 (stereo not given) | 14.6 µM (active) | 
90 | O=C1C2(Cl)C3(Cl)C4(Cl)C(Cl)(Cl)C5(Cl)C3(Cl)C1(Cl)C5(Cl)C24Cl (stereo not given) |  | -14%
